The supplement of paper PMC10849652
About 7,900 targets were measured; listed, in parts, are those with a hit and a random draw of the rest. About 0.6% of all pairs of compound and target were hits.

Compound: C[C@H](C1=CC=C(C=C1)C(=O)NC2=C3C=CNC3=NC=C2)N
Assay: log2 fold change, soluble protein after heating vs DMSO (PISA); higher = thermal stabilisation; K562 cells, 10 uM, 30 min; active = over 0.2 and 3.5 SD of the protein, either way, in both replicates (recomputed)
In short: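 Quantification of soluble protein used TMTpro 16plex LC-MS/MS, with channel sums equalised. Samples were the supernatant after 21,000xg for 90 min of pooled aliquots from K562 cells (2×10^6 cells/mL) treated with 10 μM compound for 30 min, heated for 3 min over 48°C-58°C, and extracted in PBS with 0.5% NP-40 at 4°C. Values, from duplicates, describe thermal stability against control samples on a log2 fold-change scale.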

UniProt P54252, sequence (P54252 whole entry, looked up): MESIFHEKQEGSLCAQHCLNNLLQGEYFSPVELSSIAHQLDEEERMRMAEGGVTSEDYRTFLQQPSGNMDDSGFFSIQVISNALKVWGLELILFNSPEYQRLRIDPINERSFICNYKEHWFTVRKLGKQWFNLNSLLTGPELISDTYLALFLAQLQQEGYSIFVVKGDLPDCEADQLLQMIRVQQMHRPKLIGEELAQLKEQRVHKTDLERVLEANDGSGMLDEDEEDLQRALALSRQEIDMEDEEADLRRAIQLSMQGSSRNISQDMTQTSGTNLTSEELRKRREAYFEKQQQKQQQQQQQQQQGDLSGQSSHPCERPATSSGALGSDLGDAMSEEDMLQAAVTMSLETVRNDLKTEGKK
UniProt Q15059, sequence (Q15059 whole entry, looked up): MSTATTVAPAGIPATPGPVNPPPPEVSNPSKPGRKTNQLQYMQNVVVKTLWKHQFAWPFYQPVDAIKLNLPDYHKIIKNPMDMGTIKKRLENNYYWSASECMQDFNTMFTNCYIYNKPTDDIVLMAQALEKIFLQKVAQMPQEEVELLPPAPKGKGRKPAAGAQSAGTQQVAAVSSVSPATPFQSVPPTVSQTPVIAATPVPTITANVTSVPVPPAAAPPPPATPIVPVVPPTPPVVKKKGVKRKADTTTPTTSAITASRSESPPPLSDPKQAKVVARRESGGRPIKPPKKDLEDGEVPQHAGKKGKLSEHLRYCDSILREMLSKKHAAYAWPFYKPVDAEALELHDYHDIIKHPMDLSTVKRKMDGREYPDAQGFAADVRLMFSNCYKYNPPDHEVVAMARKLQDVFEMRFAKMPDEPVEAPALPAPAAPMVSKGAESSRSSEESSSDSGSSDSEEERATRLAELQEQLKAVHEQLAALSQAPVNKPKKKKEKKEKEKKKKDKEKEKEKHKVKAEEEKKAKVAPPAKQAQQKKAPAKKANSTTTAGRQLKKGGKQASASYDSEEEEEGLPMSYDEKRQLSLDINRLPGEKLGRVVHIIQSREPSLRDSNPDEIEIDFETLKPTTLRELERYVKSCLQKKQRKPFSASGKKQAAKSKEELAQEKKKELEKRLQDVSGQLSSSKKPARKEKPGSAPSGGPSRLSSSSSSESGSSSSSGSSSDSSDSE
UniProt Q13535, sequence (Q13535 whole entry, looked up): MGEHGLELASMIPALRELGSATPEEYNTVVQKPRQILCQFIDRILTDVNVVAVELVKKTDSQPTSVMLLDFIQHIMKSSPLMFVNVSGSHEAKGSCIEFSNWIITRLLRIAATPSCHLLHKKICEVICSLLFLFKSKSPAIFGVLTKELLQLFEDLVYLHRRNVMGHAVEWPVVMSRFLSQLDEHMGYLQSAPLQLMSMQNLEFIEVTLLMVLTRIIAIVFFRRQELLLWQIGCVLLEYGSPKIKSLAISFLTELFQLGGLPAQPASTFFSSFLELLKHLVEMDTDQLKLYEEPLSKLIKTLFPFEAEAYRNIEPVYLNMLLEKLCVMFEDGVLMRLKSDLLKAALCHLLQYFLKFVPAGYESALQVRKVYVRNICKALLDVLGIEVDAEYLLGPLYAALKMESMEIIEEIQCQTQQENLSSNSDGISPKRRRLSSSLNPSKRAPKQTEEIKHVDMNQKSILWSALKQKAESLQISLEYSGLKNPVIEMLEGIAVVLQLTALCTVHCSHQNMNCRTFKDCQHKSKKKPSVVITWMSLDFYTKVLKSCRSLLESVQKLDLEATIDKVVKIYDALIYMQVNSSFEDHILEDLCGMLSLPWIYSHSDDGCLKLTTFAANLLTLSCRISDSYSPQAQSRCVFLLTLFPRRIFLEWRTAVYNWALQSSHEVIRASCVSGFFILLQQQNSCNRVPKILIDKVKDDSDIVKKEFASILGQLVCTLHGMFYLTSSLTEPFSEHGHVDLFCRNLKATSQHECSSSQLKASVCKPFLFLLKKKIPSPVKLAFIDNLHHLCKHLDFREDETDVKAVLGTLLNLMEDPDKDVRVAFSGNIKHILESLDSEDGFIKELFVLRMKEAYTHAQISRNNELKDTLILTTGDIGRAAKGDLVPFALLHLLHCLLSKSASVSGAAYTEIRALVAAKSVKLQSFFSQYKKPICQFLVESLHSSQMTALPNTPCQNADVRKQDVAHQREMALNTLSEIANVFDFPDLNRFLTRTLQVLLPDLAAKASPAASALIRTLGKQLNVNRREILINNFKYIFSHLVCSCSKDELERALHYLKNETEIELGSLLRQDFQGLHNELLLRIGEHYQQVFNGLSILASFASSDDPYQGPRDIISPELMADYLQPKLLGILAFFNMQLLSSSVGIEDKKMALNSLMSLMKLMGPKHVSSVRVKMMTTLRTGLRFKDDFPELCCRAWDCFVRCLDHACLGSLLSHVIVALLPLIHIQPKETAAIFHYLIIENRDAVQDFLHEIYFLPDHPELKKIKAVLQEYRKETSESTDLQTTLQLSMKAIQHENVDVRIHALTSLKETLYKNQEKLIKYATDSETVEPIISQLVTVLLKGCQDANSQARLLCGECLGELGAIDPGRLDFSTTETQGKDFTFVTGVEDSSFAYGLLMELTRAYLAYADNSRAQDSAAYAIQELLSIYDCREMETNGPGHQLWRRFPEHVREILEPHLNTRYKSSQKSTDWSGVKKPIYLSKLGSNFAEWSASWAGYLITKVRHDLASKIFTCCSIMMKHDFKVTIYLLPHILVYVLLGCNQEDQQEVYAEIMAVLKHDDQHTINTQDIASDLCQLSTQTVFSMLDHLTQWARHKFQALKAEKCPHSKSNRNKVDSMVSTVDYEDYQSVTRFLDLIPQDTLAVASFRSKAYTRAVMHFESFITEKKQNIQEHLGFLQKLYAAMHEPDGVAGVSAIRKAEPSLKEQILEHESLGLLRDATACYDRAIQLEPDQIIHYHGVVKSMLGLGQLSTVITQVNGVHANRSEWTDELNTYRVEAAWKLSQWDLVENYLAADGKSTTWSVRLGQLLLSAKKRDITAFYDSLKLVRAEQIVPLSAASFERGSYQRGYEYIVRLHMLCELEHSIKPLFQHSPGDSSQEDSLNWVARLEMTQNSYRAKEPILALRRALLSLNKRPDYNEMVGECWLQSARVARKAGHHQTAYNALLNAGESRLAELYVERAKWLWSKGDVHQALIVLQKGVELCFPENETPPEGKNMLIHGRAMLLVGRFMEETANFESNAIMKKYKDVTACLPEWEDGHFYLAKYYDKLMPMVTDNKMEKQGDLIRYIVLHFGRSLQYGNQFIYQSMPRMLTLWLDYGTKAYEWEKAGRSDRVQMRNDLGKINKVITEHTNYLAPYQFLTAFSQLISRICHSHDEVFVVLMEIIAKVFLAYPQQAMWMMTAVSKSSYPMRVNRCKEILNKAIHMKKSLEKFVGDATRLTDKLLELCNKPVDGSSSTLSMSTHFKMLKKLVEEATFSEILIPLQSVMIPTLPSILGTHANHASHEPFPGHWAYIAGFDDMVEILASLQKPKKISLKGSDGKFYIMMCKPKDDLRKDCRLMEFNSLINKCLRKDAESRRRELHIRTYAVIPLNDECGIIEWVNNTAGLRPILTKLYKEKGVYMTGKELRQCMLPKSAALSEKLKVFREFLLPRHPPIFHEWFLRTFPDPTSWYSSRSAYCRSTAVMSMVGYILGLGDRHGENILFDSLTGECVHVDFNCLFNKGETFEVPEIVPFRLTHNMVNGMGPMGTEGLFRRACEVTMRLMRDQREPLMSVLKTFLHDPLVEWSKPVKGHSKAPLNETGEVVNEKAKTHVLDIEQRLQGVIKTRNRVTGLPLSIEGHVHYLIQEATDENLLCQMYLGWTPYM
UniProt Q13825, sequence (Q13825 whole entry, looked up): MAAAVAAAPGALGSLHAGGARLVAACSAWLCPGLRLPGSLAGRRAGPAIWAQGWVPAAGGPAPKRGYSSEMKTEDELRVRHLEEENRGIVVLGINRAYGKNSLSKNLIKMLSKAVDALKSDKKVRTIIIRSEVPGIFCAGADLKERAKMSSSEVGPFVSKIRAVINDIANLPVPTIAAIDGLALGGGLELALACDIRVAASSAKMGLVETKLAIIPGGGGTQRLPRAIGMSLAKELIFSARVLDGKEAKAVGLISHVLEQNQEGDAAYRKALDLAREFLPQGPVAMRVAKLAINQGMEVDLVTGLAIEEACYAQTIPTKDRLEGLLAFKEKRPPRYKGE
UniProt P18846, sequence (P18846 whole entry, looked up): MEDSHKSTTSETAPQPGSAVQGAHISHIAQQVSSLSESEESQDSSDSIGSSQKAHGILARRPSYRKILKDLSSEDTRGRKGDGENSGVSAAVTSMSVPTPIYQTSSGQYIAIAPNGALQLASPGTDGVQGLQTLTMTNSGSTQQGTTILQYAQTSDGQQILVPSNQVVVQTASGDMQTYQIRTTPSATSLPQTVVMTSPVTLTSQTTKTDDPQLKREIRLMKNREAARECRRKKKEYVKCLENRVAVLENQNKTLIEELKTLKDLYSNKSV
UniProt O14965, sequence (O14965 whole entry, looked up): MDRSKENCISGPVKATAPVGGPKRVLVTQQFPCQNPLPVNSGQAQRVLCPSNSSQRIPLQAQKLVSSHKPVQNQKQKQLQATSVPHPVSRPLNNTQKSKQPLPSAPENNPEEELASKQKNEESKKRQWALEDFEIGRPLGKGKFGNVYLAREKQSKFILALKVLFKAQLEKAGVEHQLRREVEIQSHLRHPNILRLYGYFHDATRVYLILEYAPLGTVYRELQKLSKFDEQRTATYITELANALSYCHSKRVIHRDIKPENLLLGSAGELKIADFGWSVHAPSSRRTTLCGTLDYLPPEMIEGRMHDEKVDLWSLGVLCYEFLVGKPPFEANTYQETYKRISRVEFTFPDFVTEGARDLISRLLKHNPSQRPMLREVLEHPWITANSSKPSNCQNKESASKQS
UniProt Q96F25, sequence (Q96F25 whole entry, looked up): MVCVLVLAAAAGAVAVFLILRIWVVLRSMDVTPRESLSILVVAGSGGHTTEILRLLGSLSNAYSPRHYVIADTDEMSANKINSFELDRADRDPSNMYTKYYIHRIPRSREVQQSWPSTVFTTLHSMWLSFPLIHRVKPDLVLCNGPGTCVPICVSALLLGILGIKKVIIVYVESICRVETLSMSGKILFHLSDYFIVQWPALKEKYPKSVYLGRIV

For AARSD1 (UniProt Q9BTE6), which log2 fold change is on record?
The log2 fold change was 0.033 (inactive).

With BDH2 (UniProt Q9BUT1) as the target, how does the log2 fold change read?
Its log2 fold change is -0.215 (inactive).

For AUH (UniProt Q13825), which log2 fold change is on record?
The log2 fold change was -0.105 (inactive).

With ACVR1 (UniProt Q04771) as the target, how does the log2 fold change read?
The log2 fold change was 0.642 (active).

With ARHGAP25 isoform 4 (UniProt P42331) as the target, how does the log2 fold change read?
Its log2 fold change is 0.309 (inactive).

For ALDH9A1 (UniProt P49189), which log2 fold change is on record?
Its log2 fold change is -0.116 (inactive).

Which log2 fold change does the source give for BAIAP2 isoform 4 (UniProt Q9UQB8) here?
The log2 fold change was 0.29 (inactive).

For BRD4 (UniProt O60885), which log2 fold change is on record?
The log2 fold change was -0.009 (inactive).

ATF1 (UniProt P18846) was tested. Which log2 fold change did it give?
The log2 fold change was 0.073 (inactive).

ALG14 (UniProt Q96F25) was tested. Which log2 fold change did it give?
The log2 fold change was -0.042 (inactive).

With AKNA (UniProt Q7Z591) as the target, how does the log2 fold change read?
Its log2 fold change is -0.02 (inactive).

With BSCL2 isoform 4 (UniProt Q96G97) as the target, how does the log2 fold change read?
Its log2 fold change is -0.007 (inactive).

For ARHGAP4 isoform 2 (UniProt P98171), which log2 fold change is on record?
Its log2 fold change is 0.212 (inactive).

With AUNIP isoform 2 (UniProt Q9H7T9) as the target, how does the log2 fold change read?
The log2 fold change was -0.007 (inactive).

For ARRDC1 (UniProt Q8N5I2), which log2 fold change is on record?
The log2 fold change was 0.205 (inactive).

How did the log2 fold change turn out when ATXN3 isoform 1 (UniProt P54252) was run?
The log2 fold change was 0.076 (inactive).

How did the log2 fold change turn out when ABHD11 (UniProt Q8NFV4) was run?
The log2 fold change was 0.057 (inactive).

With BRD3 (UniProt Q15059) as the target, how does the log2 fold change read?
Its log2 fold change is -0.02 (inactive).

ATR (UniProt Q13535) was tested. Which log2 fold change did it give?
Its log2 fold change is 0.022 (inactive).

How did the log2 fold change turn out when AURKA (UniProt O14965) was run?
Its log2 fold change is 0.066 (inactive).

For ASS1 (UniProt P00966), which log2 fold change is on record?
Its log2 fold change is -0.079 (inactive).

With BTBD6 (UniProt Q96KE9) as the target, how does the log2 fold change read?
The log2 fold change was -0.308 (inactive).

With ADD1 isoform 4 (UniProt P35611) as the target, how does the log2 fold change read?
The log2 fold change was 0.186 (inactive).
